ERK EGF inh: EGF-driven ERK pathway inhibition. Potency, µM (titrated, usually from 11.5 µM), without a hit: at the highest dose activity change, negative = inhibition, hits mostly inhibitors. hit rate 0.41% among 130,000. AID 1454. HEK293-V1b, EGF-stimulated phospho-ERK AlphaScreen; active = well fitted inhibition curve with a large enough effect;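 note: plate controls were stimulated vehicle wells for no effect and unstimulated vehicle basal for full effect; nearly all actives have a fitted effect of over 55% in size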
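Readout: AlphaScreen signal for phosphorylated ERK in lysed HEK293 cells stably expressing V1b. Stimulus 25 nM EGF, 5 min, following 30 min compound exposure. Data scaled to DMSO basal and full EGF activation.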
* = called active by the depositor; ! = a repeat was not active; [ ] = dose if it differs, or a comment. Only a selection was taken, and hits are over-represented in it overall. Potency is the fitted concentration of half-maximal effect.

SMILES | ERK EGF inh
Oc1ccc2ccccc2c1N=Nc1ccc(F)cc1 | 13µM*
COc1ccc(OCC#CCn2ccnc2)cc1 | -7%
O=C(CCc1nnc(-c2ccccc2)o1)NCc1c(F)cccc1F | -3%
COc1ccc(/C=C2\SC(=O)N(CC(=O)NCCC(C)C)C2=O)cc1OC | 1%[57.5 µM]
N#Cc1c(N2CCOCC2)nsc1-c1ccc(C(F)(F)F)cc1 | 6%[57.5 µM]
CC1=NN(c2ccccc2)C(=O)/C1=C/C=C/c1ccccc1 | 16µM*
COc1cc(COCC(O)CN2CCN(CCN3C(=O)c4cccc5cccc(c45)C3=O)CC2)cc(OC)c1OC (stereo not given) | 5%
CCn1cc(C(=O)N(CCC(C)C)c2c(N)n(Cc3ccccc3)c(=O)[nH]c2=O)c(=O)c2ccc(C)nc21 | 4%
CC1OC(OC2C(OC3C(O[C@H]4CC[C@]5(C)C6C=C[C@]78OC[C@@]9(CC[C@@H](C)[C@H](C)C97)[C@H](O)C[C@@]8(C)[C@]6(C)CC[C@H]5C4(C)C)OC(C)C(O)C3O)OC(CO)C(O)C2O)C(O)C(O)C1O (stereo not given in full) | 11µM*
NC(=O)NCC(=O)N1CCC(C(O)(c2ccccc2)c2ccccc2)CC1 | 0%[57.5 µM]
COc1ccc(N)c2c1C(=O)c1ccccc1C2=O | 20µM*
O=C(C[n+]1cc(Br)cc(Br)c1)c1cccc([N+](=O)[O-])c1 | -12%
Cc1ccc(-c2nc(NCc3ccco3)c3ccccc3n2)cc1 | -5%
COc1ccc(C(=O)NCCC2=CCCCC2)cc1[N+](=O)[O-] | -5%[57.5 µM]
COc1cccc2c1C(=O)c1c(O)c3c(c(O)c1C2=O)C[C@@](O)(C(C)=O)C[C@@H]3O[C@H]1C[C@H](N)[C@H](O)[C@H](C)O1 | 25µM*!
CCCOc1ccc(/C=N/NC(=S)Nc2ccccc2[N+](=O)[O-])c(O)c1 | 2%
Cc1ccc(-c2nnc(N3CCN(C(=O)COc4cccc(C)c4)CC3)c3ccccc23)cc1 | 40µM*
O=C(Cc1ccc(Cl)cc1)Nc1ccncc1 | -1%
COc1ccc(-n2ncc3c(N4CCN(Cc5ccccc5)CC4)ncnc32)cc1 | 32µM*
CN(C)/C=C1\C(=O)ON=C1c1ccccc1 | 3%
O=C(Nc1ccc([N+](=O)[O-])cc1Cl)c1cc(Cl)ccc1O | -10%
CCN(CC)c1ccc(NC(=O)c2ccccc2Br)cc1S(=O)(=O)Nc1ccccc1OC | 4%
FC(F)(F)c1nnc2ccc(Sc3ccccn3)nn12 | -1%
Cc1nc(NC(=O)/C=C/c2ccc(Cl)cc2Cl)sc1C(=O)N(C)C | -3%
CCC(CC)=NNc1ccc([N+](=O)[O-])cc1[N+](=O)[O-] | -4%
SMILES | ERK EGF inh
CCN(Cc1ccccc1)c1ccc(/C=N/NS(=O)(=O)c2ccc(C)c([N+](=O)[O-])c2)cc1 | 7%
Cc1ccc(C(=O)N/N=C/c2ccc(-c3ccccc3[N+](=O)[O-])o2)cn1 | 2%
CS(=O)(=O)N(CC(=O)NCc1ccc2c(c1)OCO2)c1cccc(Cl)c1 | -14%
CN(c1ccccc1)S(=O)(=O)c1cccc(C(=O)Nc2ccc3c(c2)CCC3)c1 | 11%
CCN1C(=O)C(CC(=O)Nc2ccc(C)cc2C)Nc2cc(S(=O)(=O)N(C)C)ccc21 (stereo not given) | -4%
Cc1ccc(/C=N/N2CCN(c3ccccc3)CC2)cc1 | 0%
CN(C)S(=O)(=O)c1cccc2c1C(=O)c1ccccc1C2=O | 1%
O=C(c1ccc(Cl)cc1)C1CCCN(Cc2cccn2-c2cccnc2)C1 (stereo not given) | -5%
O=C(NC1=NCCS1)c1ccc(Cl)c(S(=O)(=O)N2CCc3ccccc32)c1 | -11%[57.5 µM]
CN(C)c1ccc(/C=C/c2cccc[n+]2[O-])cc1 | 3%[57.5 µM]
Cc1ccc(S(=O)(=O)Nc2cccc(CP(=O)(c3ccccc3)c3ccccc3)c2)cc1 | 6%[57.5 µM]
Cc1ccc(-c2csc(=Nc3cccnc3)n2CCCn2ccnc2)cc1C | 28µM*
CCC(=O)Nc1cccc(SC)c1 | 4%
Cc1cccc[n+]1CCCCCCCCCC[n+]1ccccc1C | -8%
CC1(C(=O)Nc2cccc(S(=O)(=O)N3CCOCC3)c2)Cc2ccccc2C(=O)O1 (stereo not given) | -3%
COc1cccc(C(=O)N2CCC(O)(c3cccnc3)CC2)c1 | 10%
Cc1cc(C(=O)N/N=C/c2cc([N+](=O)[O-])ccc2O)c2ccccc2n1 | 4%
CCNC(=S)NNC(=O)c1cc(-c2cccnc2)nc2ccccc12 | -9%
CCCC1/C(=N/O)CC(c2ccccc2)NC1c1ccccc1 (stereo not given) | 35µM*
CCN(CC)c1ccc(/C=N/N=C(c2ccccc2)c2ccccc2)c(O)c1 | 3%
NC(=O)CSCc1cccc(Br)c1 | 19%
COc1ccc(-c2[nH]ncc2CN2CCC(OCc3ccccn3)CC2)c(F)c1 | -2%[57.5 µM]
O=[N+]([O-])c1cc(-n2cccc2)ccc1N1CCOCC1 | 28µM*
CN(C)c1ccc(C(=O)c2ccc(O)cc2O)cc1 | -1%
CCC(=O)NCCc1cc2ccc(C)c(C)c2[nH]c1=O | 3%
SMILES | ERK EGF inh
COc1cccc(NC(=S)Nc2cc(C)cc(C)n2)c1 | -13%[57.5 µM]
COc1cccc(-n2nnc(S(=O)(=O)c3ccc(C)cc3)c2N)c1 | 6%
Cc1ccc(N=Nc2c(C)[nH]n(-c3ccccc3)c2=O)c(C)c1 | 2%
O=C(Nc1ccncc1)c1cc([N+](=O)[O-])ccc1Cl | 12%
O=[N+]([O-])c1cccc(NC(=S)N2CCOCC2)c1 | -11%
COc1ccc(C(=O)Nc2ccccc2NC(=O)c2ccco2)c(OC)c1 | -6%
CC(=O)Nc1ccc(S(=O)(=O)N2c3ccccc3C(C)=CC2(C)C)cc1 | 2%
CC(C)c1cc(C(=O)N2CCN(C(c3ccccc3)c3ccccc3)CC2)no1 | 2%
CCn1c2ccccc2c2cc(NC(=O)COc3ccccc3)ccc21 | 0%
COC(=O)C[N+](C)(C)CC#Cc1ccccc1 | 11%
CC1=NN(c2ccccc2)C(=O)C1N=Nc1ccccc1 (stereo not given) | 11µM*
COc1ccc(N2CC(=O)N(c3ccccc3)C2=S)cc1 | 5%
COc1ccccc1CC(=O)N1CCCC(CCC(=O)NCc2ccccc2F)C1 (stereo not given) | 0%[57.5 µM]
OC(c1cc(-c2ccc(Cl)cc2)nc2ccccc12)C1CCCCN1 (stereo not given) | 32µM*
COc1ccc2c(c1)c(=O)oc1c(C)c(OCc3cc(C(=O)O)oc3C)ccc12 | 28%

Screens as filed in PubChem.
